Bioassay records as filed in PubChem.
Sampled rows, rich in hits. Any-hit rate of the full collection: about 5.8%.
MCF10A rereplic: DNA re-replication induction in MCF 10a cells; MCF 10A DNA re-replication, Hoechst nuclear intensity, 48 h; Potency, µM (top dose mostly 46.1 µM), without a hit: at the top dose activity, positive = re-replication, most hits filed as activators; 350,000 tested, 2.9% active; AID 624296; further: % of control where 0% means no effect; nearly all actives have a fitted effect of over 50% in size
SW480 rerep: inducers of DNA re-replication in SW480 colon cancer cells; AID 624297; SW480 DNA re-replication, Hoechst DNA content imaging, 48 h; 340,000 tested, 1.8% active; Potency, µM (doses to about 46.1 µM), for the others: top-dose re-replication activation, usual class: activators; further: % of control where 0% means no effect; nearly all actives have a fitted effect of over 55% in size
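Image-based DNA-content assay: after two days of treatment, nuclei were labelled with the DNA dye Hoechst and imaged, and hits were compounds raising the count of nuclei showing high fluorescence intensity.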
KB-3-1 cytotox: KB-3-1 parental cell cytotoxicity; KB-3-1 viability, CellTiter-Glo ATP luminescence, 72 h; Potency, µM (titrated, usually from 46.1 µM), most hits filed as cytotoxic; 400,000 tested, 1.4% active; AID 1347075; further: on the % scale 0 is the no-effect control and ±100 the full control effect; nearly all actives have a fitted effect of over 60% in size
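Cytotoxicity in the drug-sensitive parental line KB-3-1 was scored as loss of CellTiter-Glo luminescence following 72 h incubation with compound. Values come from curve fitting of normalized concentration-response data.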
KB-V1 MDR tox: KB-V1 MDR subline cytotoxicity; KB-V1 MDR cells viability, CellTiter-Glo, 72 h; Potency, µM (highest dose often 46.1 µM), hits mostly cytotoxic; 400,000 tested, 3.4% active; further: on the % scale 0 is the no-effect control and ±100 the full control effect; nearly all actives have a fitted effect of over 60% in size
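Cytotoxicity toward P-gp-expressing KB-V1 cells was determined as loss of CellTiter-Glo luminescence after 72 h at 37 degrees C. Compounds were tested in quantitative HTS format across a concentration range, with curves fitted to normalized data.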
PINK1 modulator: changes PINK1 expression; PINK1 immunofluorescence, high-content cytometry, 24 h; Potency, µM (titrated, usually from 76.6 µM), for inactives: at the top dose activation (PINK1 increase), actives largely listed as activators; 410,000 tested, 0.2% active; AID 624263; active means well fitted activation curve with a large enough effect; inconclusive means small, poorly fitted or top-dose-only effect; cell line not stated here; further: % of control where 0% means no effect; nearly all actives have a fitted effect of over 65% in size
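Decision-based qHTS: stable cells, 24 h exposure to five compound concentrations, CCCP as control. Fixed cells stained for PINK1 plus nuclear, mitochondrial and cell markers, cytometer read.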
12-LOX inh: inhibitors of human 12S-lipoxygenase ALOX12. AID 1671190. P18054. purified 12hLO, xylenol orange hydroperoxide absorbance. 580,000 tested, 1.1% active. Potency, µM (titrated, usually from 108 µM), inactives show top-dose activity change, negative = inhibition, hits mostly inhibitors; further: on the % scale 0 is the no-effect control and ±100 the full control effect
Target sequence (P18054 whole entry, looked up): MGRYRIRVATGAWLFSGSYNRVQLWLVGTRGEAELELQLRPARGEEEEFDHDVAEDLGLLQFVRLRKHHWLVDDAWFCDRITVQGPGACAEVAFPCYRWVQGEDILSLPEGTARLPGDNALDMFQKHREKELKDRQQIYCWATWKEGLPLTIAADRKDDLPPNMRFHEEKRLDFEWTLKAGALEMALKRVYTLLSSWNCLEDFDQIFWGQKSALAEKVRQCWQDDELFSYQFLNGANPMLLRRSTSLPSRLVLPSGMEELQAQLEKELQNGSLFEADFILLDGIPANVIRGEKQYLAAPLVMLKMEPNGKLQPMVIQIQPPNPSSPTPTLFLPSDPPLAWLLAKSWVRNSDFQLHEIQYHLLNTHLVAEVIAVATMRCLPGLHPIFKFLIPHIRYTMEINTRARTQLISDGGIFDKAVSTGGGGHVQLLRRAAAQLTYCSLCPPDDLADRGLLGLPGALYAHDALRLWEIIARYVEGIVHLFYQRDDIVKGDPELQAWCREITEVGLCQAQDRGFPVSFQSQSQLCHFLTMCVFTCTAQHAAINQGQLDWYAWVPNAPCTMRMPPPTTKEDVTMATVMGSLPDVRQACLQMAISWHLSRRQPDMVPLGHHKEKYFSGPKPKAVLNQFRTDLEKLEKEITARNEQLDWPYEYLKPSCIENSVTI
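Purified human 12hLO (150 nM final) in 25 mM Hepes, 0.01% Triton X-100, pH 7.0 was preincubated 15 min at room temperature with compound. Then 40 uM arachidonic acid was added, 30 min. Hydroperoxide was read by Fe-XO absorbance ratio 573/405 nm.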
* marks the source's active call; other numbers are inactive results; i = inactive; ? = inconclusive; / = not tested or not shown; [ ] = another dose, or the depositor's remark. Unless noted, the call rests on the fitted dose curve; in most records, active means well fitted curve in the direction sought with a large enough effect; inconclusive means small, poorly fitted or top-dose-only effect, or another doubt; inactive means no such curve, though single readings can be large; an effect the other way counts as inactive or inconclusive. Potency means the concentration at half of the fitted maximal effect.

SMILES | MCF10A rereplic | SW480 rerep | KB-3-1 cytotox | KB-V1 MDR tox | PINK1 modulator | 12-LOX inh
COc1cc2c(C(=O)N3CCN(c4cccc(Cl)c4)CC3)cn(C)c(=O)c2cc1OC | ? | ? | ? | ? | 8% | -14%
Oc1c(CN2CCOCC2)cc(COCc2ccccc2)c2cccnc12 | ? | 3.7µM* | ? | ? | -1% | ?
NCCc1c(C(=O)O)[nH]c2ccc([N+](=O)[O-])cc12 | 1% | 0% | ? | 10µM* | 1% | ?
Cc1ccc(CNc2oc(-c3ccc(S(=O)(=O)N4CCc5ccccc5C4)cc3)nc2C#N)cc1 | / | / | / | / | / | 15%
COCC(=O)N(CCc1ccc(OC)cc1)Cc1nc2ccccc2c(=O)[nH]1 | ? | ? | i | i | -1% | 29%
Cc1ccc(NC(=O)CSc2ccccc2NC(=O)c2ccccc2Cl)cc1Cl | 14% | 2% | ? | 3.7µM* | 7% | 9%
CC(C)(C)c1ccc(-c2nnc(SCC(=O)N3CCOC3=O)n2C2CCCC2)cc1 | / | / | / | / | / | -28%
COc1ccc(CC(=O)Oc2ccc(Br)cc2Cl)cc1 | / | / | / | / | / | -29%
COC(=O)c1ccc(/C=N\N2CCN(Cc3ccc(C)cc3)CC2)cc1 | 3% | 0% | i | 8.2µM* | 2%[38.3 µM] | -6%
CC(C)c1noc(-c2cn(C3CCCN(C(=O)c4ccccc4)C3)nn2)n1 (stereo unspecified) | / | / | / | / | / | 12%
Cc1cccn2c(=O)nc(SCC(=O)NC3CCCC3)nc12 | 0% | 18µM* | i | i | 0% | -2%
Cc1cc(NC(=O)/C=C/c2cccc(F)c2)n(-c2nc3ccccc3[nH]2)n1 | 16µM* | ? | ? | ? | 5% | -21%
Cn1c(=O)c(=O)n(C)c2cc(N3CCCCC3)c(NS(=O)(=O)c3ccc(Br)cc3)cc21 | -1% | 7.3µM* | i | i | 1% | ?
CCOc1ccccc1NC(=O)COC(=O)c1cc2c(C)nn(-c3ccc(F)cc3)c2s1 | / | / | / | / | / | 61%
Cc1cc(C(=O)NNC(=S)NC(=O)c2ccccc2)cs1 | / | / | / | / | / | 28µM*
Cc1ccnc(NC(=O)c2ccccc2NC(=O)C(C)(C)C)c1 | 16µM* | 16µM* | ? | 10µM* | 6% | 0%
CCN(CC#CCC1(O)c2ccccc2-c2ccccc21)CCO | -1% | -10% | i | i | / | -26%
COc1ccc(C)cc1S(=O)(=O)N(C)CC(=O)N1CCCC1 | 2% | 2.3µM* | i | i | 1% | 0%
N#CC(C#N)=C1C=C(c2ccccc2)OC2=C1CCCC2 | / | / | / | / | / | 5%
COCC(=O)Nc1ccc(-c2nc3ccccc3o2)cc1 | / | / | / | / | / | -18%
COc1ccc(C(NC(=O)C(C)C)c2c(O)ccc3ccccc23)cc1 (stereo unspecified) | 18µM* | ? | ? | i | 4% | -25%
CC(C(=O)NCc1ccccc1F)n1nc(-c2ccccc2)c2ccccc21 (stereo unspecified) | / | / | / | / | / | -11%
C=CC[C@]12C=C(OC)C(=O)C(OC)=C1O[C@@H](c1ccc3c(c1)OCO3)[C@H]2C | 1% | -15% | i | i | 0% | -7%
COc1ccc(N/N=C(\C=N\O)C(=O)c2ccc(OC)cc2)cc1 | 6.5µM* | ? | ? | i | 0% | ?
COc1ccc(C(=O)Nc2ccc(-c3noc([C@@H]4CCCN4Cc4c[nH]c5ccccc45)n3)cn2)cc1 | / | / | / | / | / | -5%
SMILES | MCF10A rereplic | SW480 rerep | KB-3-1 cytotox | KB-V1 MDR tox | PINK1 modulator | 12-LOX inh
O=C1COc2ccccc2N1Cc1c(F)cccc1Cl | 23µM* | 50% | i | i | 0% | -26%
O=C(CN(Cc1ccccc1F)S(=O)(=O)c1ccc(Cl)cc1)NCCC1=CCCCC1 | ? | -1% | ? | 6.5µM* | 4%[38.3 µM] | -21%
CCOC(=O)C(=CNc1cc(C)ccc1C)C(=O)OCC | 9% | -3% | i | 13µM* | 7% | -8%
Cc1cccc(C)c1NC(=O)C(c1ccc(-c2ccccc2)cc1)n1c(=O)c(-c2ccco2)nc2ccccc21 (stereo unspecified) | / | / | i | i | / | 13µM*
Cc1ccccc1CNC(=O)c1ccc(CN2C(=O)CCn3nccc32)cc1 | / | / | / | / | / | -7%
Cc1ccc(C2=Nc3ccc(Cl)cc3OC2)cc1 | / | / | / | / | / | 22µM*
O=c1[nH]c2ccc(-c3csc(NC4CCCC4)n3)cc2o1 | / | / | / | / | / | 6.3µM*
COCCn1c(C)cc(C(=O)N2CCCC(Cc3noc(-c4cnccn4)n3)C2)c1C (stereo unspecified) | / | / | / | / | / | 59%
CCCCCCSc1cccc(-c2nc3ccc(Cl)cn3c2NCCCC)c1 | 23% | -4% | i | ? | 7% | ?
Brc1cccc(/C=N\n2cnnc2)c1 | 21% | -6% | i | ? | -14%[38.3 µM] | 0%
Cc1ccc(NC(=O)C(c2ccccc2)C2CCCC2)cc1C (stereo unspecified) | / | / | / | / | / | 13%
COc1ccc(-c2oc3ncn(CCN4CCOCC4)c(=N)c3c2-c2ccc(OC)cc2)cc1 | 13µM* | ? | ? | ? | 9%[38.3 µM] | 0%
O=Cc1ccc(OCc2ccccc2)c(Cl)c1 | / | / | / | / | / | 14%
CCOCCNc1nccc(C2(c3ccccc3Cl)CCNCC2)n1 | / | / | / | / | / | 4%
Cc1cccc(NC(=O)c2oc3ccccc3c2NC(=O)c2nn(-c3cccc(C)c3)ccc2=O)c1 | / | / | / | / | / | 5%
O=C(NC1CCCCCC1)c1cccnc1Sc1ccccc1 | ? | -2% | i | 23µM* | 2% | 13%
Nc1cccc2ncccc12 | / | / | / | / | / | -29%
CCC(C)NCCCOc1c(C)cc(C)cc1Br (stereo unspecified) | ? | 16µM* | i | i | 2% | ?
CC1=CC(C)(C)N(S(=O)(=O)c2ccc(F)cc2)c2ccccc21 | ? | 21µM* | i | i | 7%[38.3 µM] | 0%
c1coc(CNc2nc(NCc3ccco3)c3ccccc3n2)c1 | / | / | i | i | 1% | /
O=C(CCN1CCN(Cc2ccccc2)CC1)Nc1ccc(OCc2ccccc2)cc1 | ? | 19% | ? | 2.6µM* | 0% | -9%
CCOC(=O)c1c(NC(=O)CSc2ncn[nH]2)sc(C(C)=O)c1C | -6% | -11% | i | i | -1% | 432%
O=C1c2cccc3c([N+](=O)[O-])ccc(c23)C(=O)N1c1nccs1 | 7.3µM* | 7.3µM* | ? | ? | 11%[38.3 µM] | -19%
